PubChem BioAssay AID463173 (ICCB-Longwood Screening Facility, Harvard Medical School, 2010)
The campaign covered roughly 52,000 compounds. About 4,300 (8.3%) were called active. The sample as a whole holds a higher share of actives than the screen did. Values without a mark were called inactive. Rule as the data show it: active = survival mostly below about 52% (no sharp cut-off); inactive = mostly above about 56%.

System: DeltatarO mutant
Assay: growth inhibition of S. aureus wild type versus tarO mutant, primary screen, teichoic acid synthesis inhibitors, RN4220, OD600 (AID 463173)
Settings: OD600, 18 h, stronger effect = lower value, screened at 18.75 µg/mL (by protocol)

Row | SMILES | survival
1 | Cc1ccc(Nc2cc(=O)[nH]c(=O)[nH]2)cc1C | 72%
2 | COc1ccc(NC(=O)c2c(C)oc3ccc(O)c(CN4CCC(C)CC4)c23)cc1Cl | 55% (active)
3 | CCc1ccc2oc(-c3ccc(C)c(NC(=O)Cc4ccccc4)c3)nc2c1 | 145%
4 | Cc1ccccc1Cn1cnc2ccccc21 | 77%
5 | Cc1ccc(C)c(Nc2ncnc3onc(C)c23)c1 | 81%
6 | Cc1nn(-c2ccc(Cl)cc2)c2nc(-c3cccnc3)cc(C(F)(F)F)c12 | 39% (active)
7 | CCOC(=O)c1c(C)[nH]c(CCC(=O)Nc2cc(Cl)ccc2OC)c1C | 94%
8 | CCc1cccc(C)c1NC(=O)CN1CCN(Cc2ccccc2Cl)S1(=O)=O | 126%
9 | CCN(CC)CC(=O)N1CCCC1=O | 100%
10 | Cc1cccc2sc(N(Cc3cccnc3)C(=O)CCc3ccccc3)nc12 | 117%
11 | Fc1ccc(Nc2ncnc3c2nc2n3CCCCC2)c(F)c1 | 55%
12 | COc1ccc(NC(=O)NC2COc3ccccc3C2)cc1Cl (stereo unspecified) | 57%
13 | O=C(CSCc1ccccc1Cl)N1CCN(c2ccc(F)cc2)CC1 | 46% (active)
14 | COc1ccc(Cn2ccn(Cc3cccc(C)c3)c(=O)c2=O)cc1 | 109%
15 | Cc1oc(-c2ccccc2F)nc1CS(=O)(=O)CC(=O)N1CCN(c2cccc(C(F)(F)F)c2)CC1 | 78%
16 | CCCCNC(=O)C1CCC(Cn2c(=O)c3sccc3n(Cc3ccccc3)c2=O)CC1 (stereo unspecified) | 71%
17 | Cc1cc2nc(-c3ccc(NC(=O)c4ccccc4F)cc3)oc2cc1C | 66%
18 | Cc1oc2ncnc(N3CCCCC3)c2c1C(=O)N1CCN(c2cccc(C(F)(F)F)c2)CC1 | 66%
19 | COc1ccccc1-c1noc(-c2ccc(N(C)Cc3ccccc3)c([N+](=O)[O-])c2)n1 | 36% (active)
20 | O=C(COc1ccc(F)cc1)Nc1nnc(S(=O)(=O)N2CCCC2)s1 | 39% (active)
21 | Cc1ccc(-c2cc3ncc(C(=O)c4cc([N+](=O)[O-])ccc4O)cn3n2)cc1 | 8% (active)
22 | COc1cccc(CN2C(=O)c3ccccc3Sc3ccc(C(=O)NCc4ccccc4)cc32)c1 | 80%
23 | COc1cc(C(=O)N2CCC(c3nc4ccccc4s3)CC2)cc(OC)c1OC | 74%

Row | SMILES | survival
24 | O=c1c2ccccc2n(Cc2ccccc2Cl)c(=O)n1CCc1ccccc1 | 60%
25 | Cc1ccc(-c2nc3ccccc3[nH]2)cc1NC(=O)COc1cccc(C)c1C | 43%
26 | Cc1ccccc1OCC(=O)N(Cc1ccc(C(C)C)cc1)C1CCS(=O)(=O)C1 (stereo unspecified) | 31% (active)
27 | Cc1ccc(NC(=O)n2ncc3c(C)cccc32)c(C)c1 | 85%
28 | O=C(NCCC1=CCCCC1)c1ccc2c(c1)N(Cc1cccc(Cl)c1)C(=O)c1ccccc1S2=O (stereo unspecified) | 37% (active)
29 | Cc1ccc(NC(=O)N2CCC(CN3CCCC3)CC2)c(C)c1 | 80%
30 | Cc1nc2ccccc2n1CC(O)COc1ccc(C(=O)O)cc1 (stereo unspecified) | 46% (active)
31 | COc1cccc(NC(=O)CN2C(=O)c3cccnc3Oc3ccc(Cl)cc32)c1 | 80%
32 | Cc1ccc(CNC(=O)CN(c2cc(C)cc(C)c2)S(=O)(=O)c2c(C)[nH]c(=O)[nH]c2=O)cc1 | 91%
33 | COc1ccc(Cl)c2sc(NC(=O)c3ccc(S(=O)(=O)N4CCOCC4)cc3)nc12 | 69%
34 | CC(C)(C)c1ccc(-c2nc3cc(NC(=O)c4cccc(Br)c4)ccc3o2)cc1 | 73%
35 | COc1ccccc1CNC(=O)C1CCN(S(=O)(=O)c2ccc3c(c2)CCCN3C(C)=O)CC1 | 83%
36 | CC(C)(C)c1ccc(-c2nc(SCC(=O)Nc3ccc(Cl)cc3)[nH]c(=O)c2C#N)cc1 | -2% (active)
37 | CCOc1ccccc1NC(=O)c1cc2ccc3cccnc3c2[nH]1 | 37% (active)
38 | CC1CCN(C(=O)CSc2c3c(nc4cc(Cl)ccc24)CCCC3)CC1 | 5% (active)
39 | Cc1cc(C)n2nc(C(=O)N/N=C/c3ccncc3)nc2n1 | 76%
40 | Cn1c(=O)c2c(c3ccccc31)OC(=O)CC2c1ccc(C(F)(F)F)cc1 (stereo unspecified) | 61%
41 | COc1ccccc1N1CCN(C(=O)COc2ccccc2C#N)CC1 | 81%
42 | CCOC(=O)c1ccc(CN(Cc2ccc(C)cc2)S(=O)(=O)c2ccc(NC(C)=O)cc2)cc1 | 73%
43 | Cc1ccc2oc(C(=O)N3CCC(c4nc5ccccc5s4)CC3)c(C)c2c1 | 52%
44 | O=S(=O)(c1ccccc1)c1cccc(S(=O)(=O)N2CCCC2)c1 | 86%
45 | O=C1CC(C(=O)NCc2ccccc2)N=C(N2CCCCC2)N1 (stereo unspecified) | 97%
46 | CCCC12CN3CC(C)(CN(C1)C3c1ccc(CC)cc1)C2=O (stereo unspecified) | 87%

Row | SMILES | survival
47 | CC(=O)Nc1n[nH]c(-c2ccc(C)cc2)c1C | 94%
48 | Cc1ccc(S(=O)(=O)NNC(=S)NCC2CCCO2)cc1 (stereo unspecified) | 69%
49 | CC1CCN(C(=O)Cn2c(SCC(=O)Nc3ccc(F)cc3)nc3ccccc32)CC1 | 96%
50 | CCSc1nc(-c2ccc(Cl)cc2)nc2c1Cc1c(CO)cnc(C)c1O2 | 39% (active)
51 | CCN(CC)S(=O)(=O)c1ccc2oc(C(=O)NCc3ccccc3OC)c(C)c2c1 | 71%
52 | CN(C)C(=O)c1ccc2c(c1)N(CC(=O)NCc1ccc(F)cc1)C(=O)C1CCCCN21 (stereo unspecified) | 74%
53 | COc1ccc(Cl)cc1C(=O)Nc1ccc2oc(-c3ccc(C(C)(C)C)cc3)nc2c1 | 82%
54 | O=C(Nc1cccc(C(=O)OCc2cc(=O)n3nc(C4CC4)sc3n2)c1)c1cccc(Cl)c1 | 80%
55 | Cc1ccc(-c2nn3c(=O)cc(CN4CCN(C(=O)c5ccc(C(C)(C)C)cc5)CC4)nc3s2)cc1 | 67%
56 | COc1ccccc1CNC(=O)C1CCN(S(=O)(=O)c2c(C)noc2/C=C/c2cccs2)CC1 | 59%
57 | Cc1ccc(-n2ncc(C(=O)NCCN3CCc4ccccc4C3)c2C2CCNCC2)cc1C | 95%
58 | O=C(NCc1cccs1)c1ccc(Cn2c(SCc3ccccc3)nc3cccnc32)cc1 | 71%
59 | CCOC(=O)c1c(CN(C)C)oc2ccc(O)cc12 | 88%
60 | CSc1ncc(C(=O)NCc2ccccc2F)c(-c2ccccc2)n1 | 112%
61 | COc1ccc(CC(=O)Nc2ccc3nc(Nc4cccc(Cl)c4)cc(C)c3c2)cc1OC | 46% (active)
62 | CCOC(=O)c1cc(C)n(CC2CCC(C(=O)Nc3ccc(Cl)cc3)CC2)c1C (stereo unspecified) | 46% (active)
63 | CCOC(=O)c1ccc(N2C(=O)c3n[nH]c(-c4ccco4)c3C2c2ccc(O)cc2)cc1 (stereo unspecified) | 40%
64 | CCCCS(=O)(=O)c1nc(-c2ccc(Br)cc2)cc(-c2ccccc2)c1C#N | 119%
65 | CCOc1ccc(C(=O)N2CCC(c3nc(-c4ccc(S(=O)(=O)N5CCCC5)cc4)no3)CC2)cc1 | 92%
66 | O=C(Cn1nc(-c2ccc(Cl)cc2)ccc1=O)NCc1ccccc1Cl | 70%
67 | COc1ccc(N2CCN(C(=O)CNC3CC3)CC2)cc1 | 74%
68 | CCC(C)(C)n1nnnc1C(C(C)C)N(Cc1cccnc1)Cc1ccco1 (stereo unspecified) | 78%
69 | CCOc1ccc(CCNC(=O)c2c(C)oc3ncn(CC(C)C)c(=O)c23)cc1 | 72%

Row | SMILES | survival
70 | CCOC(=O)c1c(-c2ccccc2)csc1NC(=O)c1nc(SCC)ncc1Cl | 87%
71 | Cc1cccc(Nc2nc3nonc3nc2N/N=C\c2cccs2)c1C | 69%
72 | CCc1ccc(-n2c(=O)c3c(C)c(C(=O)N(C)C)sc3n(CC(=O)Nc3cc(Cl)ccc3C)c2=O)cc1 | 131%
73 | Cc1cccc(NC(=O)CSc2nnc3scc(-c4ccccc4)n23)c1 | 40% (active)
74 | Cc1ccc2occ(CC(=O)N(Cc3ccc(C(C)C)cc3)C3CCS(=O)(=O)C3)c2c1 (stereo unspecified) | 66%
75 | COc1ccc(N2CCN(C(=O)c3nc(-c4ccc(Cl)cc4)n4c3CCCCC4)CC2)cc1 | 81%
76 | COc1ccc(-c2noc(C3CC(=O)N(c4ccccc4)C3)n2)c(OC)c1 (stereo unspecified) | 101%
77 | COc1cc(NC(=O)Cn2c(=O)n(C(C)C)c(=O)c3oc4ccccc4c32)cc(OC)c1 | 47% (active)
78 | CN(Cc1ccccc1)S(=O)(=O)c1nnc(NC(=O)c2ccccc2)s1 | 26% (active)
79 | COc1cccc(CNC(=O)CCn2c(=O)c3cccn3c3cccnc32)c1OC | 98%
80 | COc1cccc(C(=O)Nc2ccc3nc(SCCOc4ccccc4)sc3c2)c1 | 75%
81 | O=C(Cc1ccccc1)Nc1sc2c(c1C(=O)Nc1ccc(Cl)cc1)CCCC2 | 47%
82 | CN1CCN(C(=O)c2cnn(-c3cccc(Cl)c3)c2C2CCN(C(=O)OC(C)(C)C)CC2)CC1 | 95%
83 | O=C1CN(C(=O)COc2ccccc2)C(c2ccc(F)cc2)c2cc(Br)ccc2N1 (stereo unspecified) | 33% (active)
84 | Cc1nc2ccn(Cc3ccco3)c(=O)c2cc1C(=O)N1CCN(c2ccc(F)cc2)CC1 | 135%
85 | CC1CCCCN1C(=O)c1cccc(C(=O)N2CCCCC2C)c1 (stereo unspecified) | 80%
86 | CCCCNC(=O)CSc1nc2cc3c(cc2c(=O)n1CCCC(=O)NCCc1ccc(OC)c(OC)c1)OCO3 | 109%
87 | CCOC(=O)CSc1nc2sc3c(c2c(=O)n1Cc1ccccc1)CC(C(C)C)OC3 (stereo unspecified) | 74%
88 | Cc1cc(C)n(-c2nc3ccccc3nc2Nc2cccc(C(=O)NCCc3ccccc3)c2)n1 | 93%
89 | Cc1ccc(Cl)cc1-n1ncc2c(Nc3ccc4c(c3)OCCO4)ncnc21 | 82%
90 | CCOC(=O)c1cc(-c2ccc(C)cc2)n(CCC(=O)Nc2ccc(C(C)C)cc2)c1C | 61%
91 | CC(C)NC(=O)CSc1nc2ccccc2c(=O)n1Cc1ccc(C(=O)NC(C)C)cc1 | 105%
